According to PMC11006913:
Substitutions are numbered along the chain they refer to.

How the values were obtained:
Assay in all cases: PBM; 200 nM protein, PBS
Conditions in all cases: dsDNA, one strand shown
[1] = molecular target: T1, NKX2-4 (Homo sapiens, UniProt Q9H2Z4 175-261, P217L)
T1 sequence: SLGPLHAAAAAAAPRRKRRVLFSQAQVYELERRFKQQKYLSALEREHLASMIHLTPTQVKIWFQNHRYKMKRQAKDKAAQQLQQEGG

[2] = molecular target: T2, NKX2-4 (Homo sapiens, UniProt Q9H2Z4 175-261, T231S)
T2 sequence: T1 sequence with L43P, T57S

[3] = molecular target: T3, NKX2-4 (Homo sapiens, UniProt Q9H2Z4 175-261)
T3 sequence: T1 sequence with L43P

[4] = molecular target: T4, NKX2-6 (Homo sapiens, UniProt A6NCS4 118-204, R150C)
T4 sequence: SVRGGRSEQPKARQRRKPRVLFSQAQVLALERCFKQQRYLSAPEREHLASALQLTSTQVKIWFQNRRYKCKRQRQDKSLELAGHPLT

[5] = molecular target: T5, NKX2-4 (Homo sapiens, UniProt Q9H2Z4 175-261, R246Q)
T5 sequence: T1 sequence with L43P, R72Q

[6] = molecular target: HOXC9 (Homo sapiens, UniProt P31274 178-260, K195R)
HOXC9 (Homo sapiens, UniProt P31274 178-260, K195R), sequence (P31274 178-260 K195R): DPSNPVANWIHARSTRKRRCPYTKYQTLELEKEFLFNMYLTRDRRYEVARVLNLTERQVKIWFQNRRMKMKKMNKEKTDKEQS

[7] = molecular target: HOXC9 (Homo sapiens, UniProt P31274 178-260)
HOXC9 (Homo sapiens, UniProt P31274 178-260), sequence (P31274 178-260): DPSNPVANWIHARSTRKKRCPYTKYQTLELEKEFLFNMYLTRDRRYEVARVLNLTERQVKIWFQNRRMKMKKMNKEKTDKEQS

[8] = molecular target: PITX2 (Homo sapiens, UniProt Q99697 72-157)
[9] = molecular target: HOXC9 (Homo sapiens, UniProt P31274 178-260, R193K)
HOXC9 (Homo sapiens, UniProt P31274 178-260, R193K), sequence (P31274 178-260 R193K): as the sequence (P31274 178-260) above, with R16K counted along it

[10] = molecular target: HOXC9 (Homo sapiens, UniProt P31274 178-260, R222W)
HOXC9 (Homo sapiens, UniProt P31274 178-260, R222W), sequence (P31274 178-260 R222W): as the sequence (P31274 178-260) above, with R45W counted along it

[11] = molecular target: T6, PAX4 (Homo sapiens, UniProt O43316 9-242, R200K)
T6 sequence: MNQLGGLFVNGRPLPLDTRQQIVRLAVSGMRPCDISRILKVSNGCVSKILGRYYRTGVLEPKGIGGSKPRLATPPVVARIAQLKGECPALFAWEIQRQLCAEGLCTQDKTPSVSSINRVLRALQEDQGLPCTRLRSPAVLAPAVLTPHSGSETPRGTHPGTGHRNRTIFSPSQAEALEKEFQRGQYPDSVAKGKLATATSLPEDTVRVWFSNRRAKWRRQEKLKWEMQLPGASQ

[12] = molecular target: T7, PAX4 (Homo sapiens, UniProt O43316 9-242)
T7 sequence: T6 sequence with K192R

[13] = molecular target: ALX3 (Homo sapiens, UniProt O95076 139-225, N203Q)
ALX3 (Homo sapiens, UniProt O95076 139-225, N203Q), sequence (O95076 139-225 N203Q): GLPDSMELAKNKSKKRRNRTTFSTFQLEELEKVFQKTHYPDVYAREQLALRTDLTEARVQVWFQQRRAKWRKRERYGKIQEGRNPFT

[14] = molecular target: T8, PAX4 (Homo sapiens, UniProt O43316 9-242, R200Q)
T8 sequence: T6 sequence with K192Q

[15] = molecular target: T9, PAX4 (Homo sapiens, UniProt O43316 9-242, F177V)
T9 sequence: T6 sequence with F169V, K192R

[16] = molecular target: ALX3 (Homo sapiens, UniProt O95076 139-225)
ALX3 (Homo sapiens, UniProt O95076 139-225), sequence (O95076 139-225): as the sequence (O95076 139-225 N203Q) above, with Q65N counted along it

[17] = molecular target: T10, PAX4 (Homo sapiens, UniProt O43316 9-242, F177Y)
T10 sequence: T6 sequence with F169Y, K192R

[18] = molecular target: VAX1 (Homo sapiens, UniProt Q5SQQ9 86-172)
VAX1 (Homo sapiens, UniProt Q5SQQ9 86-172), sequence (Q5SQQ9 86-172): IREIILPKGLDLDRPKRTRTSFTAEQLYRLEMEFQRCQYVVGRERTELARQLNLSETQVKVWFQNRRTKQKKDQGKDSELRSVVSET

[19] = molecular target: ALX3 (Homo sapiens, UniProt O95076 139-225, L168Q)
ALX3 (Homo sapiens, UniProt O95076 139-225, L168Q), sequence (O95076 139-225 L168Q): as the sequence (O95076 139-225 N203Q) above, with L30Q, Q65N counted along it

[20] = molecular target: ALX3 (Homo sapiens, UniProt O95076 139-225, L168V)
ALX3 (Homo sapiens, UniProt O95076 139-225, L168V), sequence (O95076 139-225 L168V): as the sequence (O95076 139-225 N203Q) above, with L30V, Q65N counted along it

[21] = molecular target: VAX1 (Homo sapiens, UniProt Q5SQQ9 86-172, T142I)
VAX1 (Homo sapiens, UniProt Q5SQQ9 86-172, T142I), sequence (Q5SQQ9 86-172 T142I): as the sequence (Q5SQQ9 86-172) above, with T57I counted along it

[22] = molecular target: T11, PAX4 (Homo sapiens, UniProt O43316 9-242, R227W)
T11 sequence: T6 sequence with K192R, R219W

[23] = molecular target: ALX3 (Homo sapiens, UniProt O95076 139-225, N203S)
ALX3 (Homo sapiens, UniProt O95076 139-225, N203S), sequence (O95076 139-225 N203S): as the sequence (O95076 139-225 N203Q) above, with Q65S counted along it

[24] = molecular target: VAX1 (Homo sapiens, UniProt Q5SQQ9 86-172, K157R)
VAX1 (Homo sapiens, UniProt Q5SQQ9 86-172, K157R), sequence (Q5SQQ9 86-172 K157R): as the sequence (Q5SQQ9 86-172) above, with K72R counted along it

[25] = molecular target: ALX4 (Homo sapiens, UniProt Q9H161 200-286)
ALX4 (Homo sapiens, UniProt Q9H161 200-286), sequence (Q9H161 200-286): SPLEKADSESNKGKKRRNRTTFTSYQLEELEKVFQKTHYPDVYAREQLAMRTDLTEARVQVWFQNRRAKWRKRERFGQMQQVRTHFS

[26] = molecular target: ALX4 (Homo sapiens, UniProt Q9H161 200-286, Q225E)
ALX4 (Homo sapiens, UniProt Q9H161 200-286, Q225E), sequence (Q9H161 200-286 Q225E): as the sequence (Q9H161 200-286) above, with Q26E counted along it

Sequence: ACTCAAGT
- binding signal [1]: 12.4 upbm affinity estimate (log intensity, higher = more binding, comparable within an allelic series)
- binding signal [2]: 12.9 upbm affinity estimate (log intensity, higher = more binding, comparable within an allelic series)
- binding signal [3]: 12.3 upbm affinity estimate (log intensity, higher = more binding, comparable within an allelic series)
- binding signal [4]: 11.4 upbm affinity estimate (log intensity, higher = more binding, comparable within an allelic series)
- binding signal [5]: 12.9 upbm affinity estimate (log intensity, higher = more binding, comparable within an allelic series)

Sequence: CCGCCACG
- binding signal [1]: 9.92 upbm affinity estimate (log intensity, higher = more binding, comparable within an allelic series)
- binding signal [2]: 9.9 upbm affinity estimate (log intensity, higher = more binding, comparable within an allelic series)
- binding signal [3]: 9.94 upbm affinity estimate (log intensity, higher = more binding, comparable within an allelic series)
- binding signal [5]: 9.94 upbm affinity estimate (log intensity, higher = more binding, comparable within an allelic series)

Sequence: CCCACTCA
- binding signal [1]: 12.4 upbm affinity estimate (log intensity, higher = more binding, comparable within an allelic series)
- binding signal [2]: 12.7 upbm affinity estimate (log intensity, higher = more binding, comparable within an allelic series)
- binding signal [3]: 12.2 upbm affinity estimate (log intensity, higher = more binding, comparable within an allelic series)
- binding signal [4]: 11.3 upbm affinity estimate (log intensity, higher = more binding, comparable within an allelic series)
- binding signal [5]: 12.6 upbm affinity estimate (log intensity, higher = more binding, comparable within an allelic series)

Sequence: CGCGCCCG
- binding signal [1]: 9.29 upbm affinity estimate (log intensity, higher = more binding, comparable within an allelic series)
- binding signal [6]: 9.51 upbm affinity estimate (log intensity, higher = more binding, comparable within an allelic series)
- binding signal [2]: 9.29 upbm affinity estimate (log intensity, higher = more binding, comparable within an allelic series)
- binding signal [3]: 9.39 upbm affinity estimate (log intensity, higher = more binding, comparable within an allelic series)
- binding signal [7]: 9.64 upbm affinity estimate (log intensity, higher = more binding, comparable within an allelic series)
- binding signal [8]: 7.51 upbm affinity estimate (log intensity, higher = more binding, comparable within an allelic series)
- binding signal [9]: 9.54 upbm affinity estimate (log intensity, higher = more binding, comparable within an allelic series)
- binding signal [5]: 9.3 upbm affinity estimate (log intensity, higher = more binding, comparable within an allelic series)
- binding signal [10]: 9.66 upbm affinity estimate (log intensity, higher = more binding, comparable within an allelic series)

Sequence: CCCGGCGC
- binding signal [1]: 9.45 upbm affinity estimate (log intensity, higher = more binding, comparable within an allelic series)
- binding signal [2]: 9.31 upbm affinity estimate (log intensity, higher = more binding, comparable within an allelic series)
- binding signal [11]: 9.17 upbm affinity estimate (log intensity, higher = more binding, comparable within an allelic series)
- binding signal [12]: 9.1 upbm affinity estimate (log intensity, higher = more binding, comparable within an allelic series)
- binding signal [3]: 9.49 upbm affinity estimate (log intensity, higher = more binding, comparable within an allelic series)
- binding signal [13]: 7.83 upbm affinity estimate (log intensity, higher = more binding, comparable within an allelic series)
- binding signal [14]: 9.2 upbm affinity estimate (log intensity, higher = more binding, comparable within an allelic series)
- binding signal [15]: 9.03 upbm affinity estimate (log intensity, higher = more binding, comparable within an allelic series)
- binding signal [16]: 7.67 upbm affinity estimate (log intensity, higher = more binding, comparable within an allelic series)
- binding signal [5]: 9.55 upbm affinity estimate (log intensity, higher = more binding, comparable within an allelic series)
- binding signal [17]: 9.02 upbm affinity estimate (log intensity, higher = more binding, comparable within an allelic series)
- binding signal [18]: 7.45 upbm affinity estimate (log intensity, higher = more binding, comparable within an allelic series)
- binding signal [19]: 7.69 upbm affinity estimate (log intensity, higher = more binding, comparable within an allelic series)
- binding signal [20]: 7.67 upbm affinity estimate (log intensity, higher = more binding, comparable within an allelic series)
- binding signal [21]: 7.15 upbm affinity estimate (log intensity, higher = more binding, comparable within an allelic series)
- binding signal [22]: 9.13 upbm affinity estimate (log intensity, higher = more binding, comparable within an allelic series)
- binding signal [23]: 7.82 upbm affinity estimate (log intensity, higher = more binding, comparable within an allelic series)
- binding signal [24]: 7.47 upbm affinity estimate (log intensity, higher = more binding, comparable within an allelic series)

Sequence: GATGAGGA
- binding signal [1]: 11.4 upbm affinity estimate (log intensity, higher = more binding, comparable within an allelic series)
- binding signal [2]: 11.6 upbm affinity estimate (log intensity, higher = more binding, comparable within an allelic series)
- binding signal [3]: 11.3 upbm affinity estimate (log intensity, higher = more binding, comparable within an allelic series)

Sequence: AGCGGCCA
- binding signal [1]: 9.69 upbm affinity estimate (log intensity, higher = more binding, comparable within an allelic series)
- binding signal [2]: 9.47 upbm affinity estimate (log intensity, higher = more binding, comparable within an allelic series)
- binding signal [3]: 9.64 upbm affinity estimate (log intensity, higher = more binding, comparable within an allelic series)
- binding signal [8]: 8.04 upbm affinity estimate (log intensity, higher = more binding, comparable within an allelic series)
- binding signal [5]: 9.57 upbm affinity estimate (log intensity, higher = more binding, comparable within an allelic series)

Sequence: AAAGGCGG
- binding signal [1]: 9.6 upbm affinity estimate (log intensity, higher = more binding, comparable within an allelic series)
- binding signal [2]: 9.51 upbm affinity estimate (log intensity, higher = more binding, comparable within an allelic series)
- binding signal [3]: 9.55 upbm affinity estimate (log intensity, higher = more binding, comparable within an allelic series)
- binding signal [4]: 9.54 upbm affinity estimate (log intensity, higher = more binding, comparable within an allelic series)
- binding signal [5]: 9.58 upbm affinity estimate (log intensity, higher = more binding, comparable within an allelic series)

Sequence: GGTCCTCA
- binding signal [1]: 11.5 upbm affinity estimate (log intensity, higher = more binding, comparable within an allelic series)
- binding signal [2]: 11.9 upbm affinity estimate (log intensity, higher = more binding, comparable within an allelic series)
- binding signal [3]: 11.5 upbm affinity estimate (log intensity, higher = more binding, comparable within an allelic series)

Sequence: CGTCCCGA
- binding signal [1]: 9.52 upbm affinity estimate (log intensity, higher = more binding, comparable within an allelic series)
- binding signal [2]: 9.51 upbm affinity estimate (log intensity, higher = more binding, comparable within an allelic series)
- binding signal [25]: 8.27 upbm affinity estimate (log intensity, higher = more binding, comparable within an allelic series)
- binding signal [3]: 9.43 upbm affinity estimate (log intensity, higher = more binding, comparable within an allelic series)
- binding signal [26]: 8.37 upbm affinity estimate (log intensity, higher = more binding, comparable within an allelic series)
- binding signal [5]: 9.52 upbm affinity estimate (log intensity, higher = more binding, comparable within an allelic series)
